High-throughput results from PubChem.
MARV entry inh – blocks Marburg virus binding to or entry into cells. Marburg virus pseudotyped entry inhibition, cell reporter. Potency, µM (top dose mostly 37.8 µM), hits mostly inhibitors. 300,000 compounds, 1.8% hits. AID 540276; calls by dose curve; tested in HEK293 cells
FMDV inh – antivirals against foot and mouth disease virus. FMDV antiviral cell-based qHTS. Potency, µM (titrated, usually from 57.9 µM), usual class: inhibitors. AID 1159524. 410,000 compounds, 1.2% hits; calls by dose curve; tested in HEK293T cells; note: read-out not given here; nearly all actives have a fitted effect of over 45% in size
Lassa entry inh – blocks Lassa virus binding to or entry into cells; Lassa virus pseudotype entry inhibition, cell reporter; Potency, µM (highest dose often 37.9 µM), most hits filed as inhibitors; 300,000 compounds, 1.2% hits; AID 540256; calls by dose curve; tested in HEK293 cells; note: nearly all actives have a fitted effect of over 50% in size
HCMV inh – human cytomegalovirus inhibition; HFF cells, HCMV-luciferase reporter, 72 h; active compounds read low; activity change, negative = inhibition, % at 57.5 µM; 410,000 compounds, 4.5% hits; in the data active = activity change below about -60%; inconclusive = no clear call, values can overlap the other calls; inactive = above about -39%
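After 16 h attachment at 37C, HFF cells received test compound and HCMV-luciferase (1 PFU/cell); reporter luminescence read 72 h later, data normalized against buffer-only and known inhibitor Salinomycin.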
Numbers stand for hits; . = inactive; ? = inconclusive; / = no result given; ! = a repeat was not active. In the library only some 6.2% were active in any assay of this set; here they are far more common.

SMILES	MARV entry inh	FMDV inh	Lassa entry inh	HCMV inh
S=C(Nc1ccccc1)N1CCOCCOCCN(C(=S)Nc2ccccc2)CCOCCOCC1	5.62µM	.	.	.
COc1ccccc1CNC(=O)CCCCn1c(=O)c2ccccc2n(Cc2ccccc2C)c1=O	.	.	.	.
O=C(Nc1ccccc1)c1cc(C2COCCN2C(=O)c2cccs2)on1 (configuration not stated)	/	.	/	-84.9
CCO[C@H]1OC(C(=O)N2CCN(Cc3ccccc3)CC2)=C[C@@H](c2ccc(C(F)(F)F)cc2)[C@@H]1CCCO	/	.	/	-86.4
O=C(c1ccccc1)N1CCN(c2nc3ccc([N+](=O)[O-])cc3s2)CC1	/	?	/	-66.6
CS(=O)(=O)N1CCN=C1SCc1ccc([N+](=O)[O-])cc1	?	.	.	-65.3
COc1ccc(C(=O)NNC(=S)NC(=O)c2cccnc2)cc1	?	.	.	-88.6
CCOC(=O)c1cc(CC)sc1/N=C/c1c(O)ccc2ccccc12	.	.	?	-70.3
Cc1ccc(-c2nnc(Nc3ccc(O)cc3)c3ccccc23)cc1S(=O)(=O)N1CCN(C)CC1	.	.	.	-65.6
COc1ccc(Cn2nnnc2CN2CCC(c3nc4ccccc4s3)CC2)cc1	?	20µM	?	-70
CCN1CCN(c2cc(C)c3cc(NC(=O)c4ccncc4)ccc3n2)CC1	/	.	/	.
ClCCn1cnc2c(SCc3ccccc3)ncnc21	0.891µM	.	?	-64.4
CNc1ncnc(Sc2nc(N)nc3nc[nH]c23)c1[N+](=O)[O-]	?	?	2.51µM	-76.6
Cc1nc(-c2ccncc2)sc1C(=O)Nc1ccc(Br)cc1	?	.	.	-72.0
O=C(O)c1ccc(CSc2nc3ccccc3c(=O)n2-c2ccccc2)cc1	/	.	/	.
CCc1nnc(NC(=O)Cn2c(=O)oc3ccccc32)s1	.	.	.	.
O=C(Nc1ccc2nc(SCCOc3ccccc3Cl)sc2c1)c1cccs1	.	.	.	-88
Cc1ccc(NN2C(=O)C=C(c3ccccc3)C2=O)cc1	11.2µM	20µM	?	.
COc1ccc(-n2c(=S)[nH]c3cc(C(=O)NCCCN4CCCC4=O)ccc3c2=O)cc1OC	.	.	.	-99
Cn1c(N)c(C(=O)CSc2nn(-c3ccccc3)c(=S)s2)c(=O)n(C)c1=O	?	25µM	?	?
CCCCN1C(=O)C(CC(=O)NC2CCCCC2)CC(C(=O)N2CCOCC2)=C1C (configuration not stated)	/	.	/	.
COc1ccc(C(=O)N(Cc2cc3cccc(C)c3nc2N(C)C)CC2CCCO2)cc1 (configuration not stated)	/	.	/	/
COC(/C(=N/O)c1ccc(Cl)cc1)c1ccccc1 (configuration not stated)	?	.	?	-94.2
Cc1cc(N2CCCCC2)n2ncc(-c3ccc(Cl)cc3)c2n1	?	.	?	.
O=C(O)CCC(=O)Nc1ccccc1C(=O)NC1CCCCC1	.	.	.	.
SMILES	MARV entry inh	FMDV inh	Lassa entry inh	HCMV inh
CC(=O)Nc1cccc(NC(=O)CSc2cn(CC(=O)N(C(C)C)C(C)C)c3ccccc23)c1	/	.	?	.
O=c1[nH]c(=S)[nH]c(O)c1N=Nc1ccc2c(c1)OCCO2	11µM	.	?	?
Cc1nn(C)c(C)c1CN(Cc1nc(CCC(C)C)no1)C(C)C	?	?	?	-83
CCC1CCCCN1S(=O)(=O)c1ccc(C(=O)Nc2nnc(-c3ccccc3Cl)o2)cc1 (configuration not stated)	?	.	?	/
COc1ccc(S[C@]2(c3nc(C)no3)CC(=O)N(c3ccc(OC)cc3)[C@@H]2c2ccc(OC)cc2)cc1	/	/	/	.
Cc1ccc(Oc2ccc(S(=O)(=O)N3CCOCC3)cc2C(N)=O)c(-n2nc3ccccc3n2)c1	?	.	?	-84.9
CCOc1cc(/C=C/C(=O)c2ccc(C)cc2)ccc1OCC(=O)N(C)C	?	?	?	-97
CCN(CC)S(=O)(=O)c1cc([N+](=O)[O-])ccc1NNC(=O)Nc1ccc(Cl)c(Cl)c1	?	?	.	-93
O=C(CCc1ccccc1)NNC(=O)CCc1ccccc1	/	.	/	.
CC(=O)c1ccc(N2CCN(S(=O)(=O)c3ccc(-c4cnc(C5CC5)o4)cc3)CC2)cc1	/	32µM!	.	.
CCOC(=O)N[C@@]1(C(F)(F)F)C(=O)NC(C)=C1C#N	.	/	/	/
COc1ccccc1N1CCN(c2ccc(-c3ccccc3)nn2)CC1	1.6µM	.	3.5µM	-96
CC(=O)C1C(N2CC2)CC2C3CCC4=CC(=O)CCC4(C)C3CCC21C (configuration not stated)	?	.	?	-62.7
CCN1CCN(C(CCc2ccccc2)C(=O)NC2CCCCC2)CC1 (configuration not stated)	/	.	/	.
Cc1ccc(C(=O)NN2C(=O)/C(=C/c3cn(C)c4ccccc34)SC2=S)cc1	.	.	?	-69
Cc1c(/C=N/NC(=O)c2ccccc2O)c2ccccn2c1C(=O)c1ccc(F)cc1	11µM	25µM	?	.
CCCCN(Cc1cc2cc(C)ccc2[nH]c1=O)C(=O)c1cccc(Cl)c1	.	.	.	.
CCCS(=O)(=O)c1ncc(Cl)c(C(=O)Nc2c(C(=O)Nc3ccccc3)oc3ccccc23)n1	.	?	?	.
CC1(C(=O)Nc2ccc3nc[nH]c3c2)CCN1C(=O)c1ccccc1CCc1ccccc1 (configuration not stated)	/	.	/	?
CCCCNS(=O)(=O)c1ccc(C)c(-c2nnc3c4ccccc4c(C)nn23)c1	.	.	.	.
CCOc1cccc2sc(N(CCCN(C)C)C(=O)c3ccc(S(=O)(=O)N4CCc5ccccc5C4)cc3)nc12	/	.	/	-68
Cc1cc(C)c(/C=C/c2onc(C)c2S(=O)(=O)N2CCC(C(=O)Nc3ccc(Cl)c(C(F)(F)F)c3)CC2)c(C)c1	/	?	.	-97
Cc1ccc(-n2nnnc2-c2cnc(N3CCCC3)nc2C(F)(F)F)cc1	.	?	?	?
CCCCN(CCCC)CC1OCc2ccccc2CO1	?	.	?	.
Brc1cc2c(cc1CN1CCN(c3ccccc3)CC1)OCCO2	?	.	?	.
SMILES	MARV entry inh	FMDV inh	Lassa entry inh	HCMV inh
COc1ccccc1-c1cncnc1NCCN1CCOCC1	/	.	/	/
COc1ccc2[nH]c(C)c(CCNc3ccc(C(F)(F)F)cc3[N+](=O)[O-])c2c1	2.5µM	?	.	.
O=C(CSc1nc2c([nH]c3ccccc32)c(=O)n1-c1ccc(F)cc1)NCC1CCCO1 (configuration not stated)	/	.	?	.
Cn1cnc2c(SCc3ccccc3)ncnc21	?	.	?	.
COc1ccc(OC)c(S(=O)(=O)Nc2ccc3oc(C)c(C(C)=O)c3c2)c1	.	.	.	.
Brc1ccc(C2=Nn3c(nnc3-c3ccncc3)SC2)cc1	.	/	/	/
C=CCn1c(SCC(=O)NC2CCCC2)nc2c([nH]c3ccccc32)c1=O	.	.	.	-90
